Measurements: the supplement of paper PMC11732987, “Enantioselective OTUD7B fragment discovery through chemoproteomics screening and high-throughput optimisation” (Communications Chemistry, 2025)

How the values were obtained:
Test in all cases: log2 ratio of Biotin-Ahx-Ub-VS probe labelling (fragment/DMSO); higher = less target engagement (more negative = stronger competition), active = hit call of the paper (q ≤ 0.05, log2 ratio ≤ -1)
Details in all cases: compound concentration: 200 uM; treatment time: 3 h
USP34 = USP34 (UniProt Q70CQ2)
Procedure, shortened: (§1)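 Labelled DUBs from HEK293T lysate were NeutrAvidin-enriched, digested with LysC and trypsin, and run by diaPASEF LC-MS/MS. Before that, each 495 µg sample in Tris/CHAPS/IGEPAL buffer with protease inhibitors was treated in triplicate with fragment at 200 µM or vehicle for 3 h, then with Biotin-Ahx-Ub-VS at 0.5 µM final for 1 h. Values are average log2 ratios of fragment over vehicle by unpaired t-test, based on global-median-normalised Spectronaut label-free quantities from proteins with ≥2 unique peptides.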

USP36 = biological target: T1, USP36 (UniProt Q9P275)
T1 sequence (whole entry): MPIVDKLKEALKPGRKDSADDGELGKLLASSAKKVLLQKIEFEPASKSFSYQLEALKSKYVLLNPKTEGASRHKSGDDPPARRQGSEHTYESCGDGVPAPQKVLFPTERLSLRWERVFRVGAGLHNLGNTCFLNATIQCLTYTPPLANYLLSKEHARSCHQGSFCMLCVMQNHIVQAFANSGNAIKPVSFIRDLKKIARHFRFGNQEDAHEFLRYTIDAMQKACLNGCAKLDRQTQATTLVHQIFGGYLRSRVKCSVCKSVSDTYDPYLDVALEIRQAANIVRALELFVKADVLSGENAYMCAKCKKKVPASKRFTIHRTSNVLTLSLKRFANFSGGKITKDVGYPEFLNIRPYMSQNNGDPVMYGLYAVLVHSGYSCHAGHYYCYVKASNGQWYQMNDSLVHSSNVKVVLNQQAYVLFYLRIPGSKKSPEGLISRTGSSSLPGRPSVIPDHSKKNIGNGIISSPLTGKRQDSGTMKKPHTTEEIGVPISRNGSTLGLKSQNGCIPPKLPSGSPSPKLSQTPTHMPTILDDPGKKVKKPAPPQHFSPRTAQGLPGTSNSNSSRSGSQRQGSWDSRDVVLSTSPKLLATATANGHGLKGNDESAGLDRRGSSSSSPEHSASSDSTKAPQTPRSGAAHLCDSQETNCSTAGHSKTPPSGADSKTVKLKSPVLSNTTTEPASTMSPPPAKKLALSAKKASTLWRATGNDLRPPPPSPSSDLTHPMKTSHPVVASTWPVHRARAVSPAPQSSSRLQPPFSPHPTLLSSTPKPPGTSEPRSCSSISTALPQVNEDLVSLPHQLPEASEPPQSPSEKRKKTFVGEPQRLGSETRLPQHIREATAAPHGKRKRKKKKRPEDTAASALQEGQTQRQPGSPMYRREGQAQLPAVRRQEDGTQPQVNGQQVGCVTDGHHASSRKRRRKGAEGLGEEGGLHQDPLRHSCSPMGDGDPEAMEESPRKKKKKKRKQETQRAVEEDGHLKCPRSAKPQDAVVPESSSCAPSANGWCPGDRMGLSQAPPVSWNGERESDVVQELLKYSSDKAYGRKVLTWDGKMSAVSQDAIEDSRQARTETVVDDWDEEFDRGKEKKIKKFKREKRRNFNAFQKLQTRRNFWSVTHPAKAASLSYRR
Procedure, shortened: as §1

USP38 = biological target: T2, USP38 (UniProt Q8NB14)
T2 sequence (whole entry): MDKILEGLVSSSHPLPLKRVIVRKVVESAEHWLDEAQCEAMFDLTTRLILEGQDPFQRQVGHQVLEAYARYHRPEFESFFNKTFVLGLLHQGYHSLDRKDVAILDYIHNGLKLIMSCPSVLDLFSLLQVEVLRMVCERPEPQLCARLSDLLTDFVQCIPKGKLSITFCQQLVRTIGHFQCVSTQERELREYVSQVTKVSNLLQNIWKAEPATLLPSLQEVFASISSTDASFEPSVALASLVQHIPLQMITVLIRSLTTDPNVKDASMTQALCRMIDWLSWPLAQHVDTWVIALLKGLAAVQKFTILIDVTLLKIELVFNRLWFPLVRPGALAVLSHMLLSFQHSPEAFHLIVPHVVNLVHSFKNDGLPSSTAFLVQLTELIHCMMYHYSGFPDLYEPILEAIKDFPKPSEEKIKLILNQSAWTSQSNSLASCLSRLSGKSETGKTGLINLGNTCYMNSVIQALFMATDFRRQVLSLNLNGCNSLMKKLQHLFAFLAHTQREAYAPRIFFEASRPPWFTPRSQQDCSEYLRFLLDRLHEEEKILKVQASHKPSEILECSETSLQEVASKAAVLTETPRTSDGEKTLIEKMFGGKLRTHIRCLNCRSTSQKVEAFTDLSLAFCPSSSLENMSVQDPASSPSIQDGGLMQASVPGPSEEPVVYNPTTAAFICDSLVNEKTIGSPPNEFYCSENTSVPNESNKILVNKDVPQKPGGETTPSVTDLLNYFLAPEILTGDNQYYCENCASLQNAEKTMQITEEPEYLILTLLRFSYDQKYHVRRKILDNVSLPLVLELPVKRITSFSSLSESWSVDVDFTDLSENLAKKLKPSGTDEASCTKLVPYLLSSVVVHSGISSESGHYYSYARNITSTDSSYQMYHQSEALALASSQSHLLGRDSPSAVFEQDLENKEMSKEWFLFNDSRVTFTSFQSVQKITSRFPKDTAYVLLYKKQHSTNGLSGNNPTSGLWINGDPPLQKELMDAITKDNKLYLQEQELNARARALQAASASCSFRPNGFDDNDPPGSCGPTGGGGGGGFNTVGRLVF
Procedure, shortened: as §1

USP39 = biological target: T3, USP39 (UniProt Q53GS9)
T3 sequence (whole entry): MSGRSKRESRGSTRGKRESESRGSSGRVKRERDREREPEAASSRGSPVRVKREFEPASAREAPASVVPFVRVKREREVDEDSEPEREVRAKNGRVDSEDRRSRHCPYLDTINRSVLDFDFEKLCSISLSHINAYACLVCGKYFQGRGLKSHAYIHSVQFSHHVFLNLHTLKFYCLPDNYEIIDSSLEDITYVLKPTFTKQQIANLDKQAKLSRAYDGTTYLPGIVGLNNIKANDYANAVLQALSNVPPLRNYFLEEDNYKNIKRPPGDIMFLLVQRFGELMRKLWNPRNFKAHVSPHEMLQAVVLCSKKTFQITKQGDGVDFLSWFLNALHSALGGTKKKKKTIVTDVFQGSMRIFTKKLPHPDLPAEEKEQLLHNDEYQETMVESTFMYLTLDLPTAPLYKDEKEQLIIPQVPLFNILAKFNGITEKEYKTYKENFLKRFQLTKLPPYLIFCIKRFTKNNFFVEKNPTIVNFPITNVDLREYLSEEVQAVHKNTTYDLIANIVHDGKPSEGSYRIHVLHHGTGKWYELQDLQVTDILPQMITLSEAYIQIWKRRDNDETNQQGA
Procedure, shortened: as §1

USP4 = biological target: T4, USP4 (UniProt Q13107)
T4 sequence (whole entry): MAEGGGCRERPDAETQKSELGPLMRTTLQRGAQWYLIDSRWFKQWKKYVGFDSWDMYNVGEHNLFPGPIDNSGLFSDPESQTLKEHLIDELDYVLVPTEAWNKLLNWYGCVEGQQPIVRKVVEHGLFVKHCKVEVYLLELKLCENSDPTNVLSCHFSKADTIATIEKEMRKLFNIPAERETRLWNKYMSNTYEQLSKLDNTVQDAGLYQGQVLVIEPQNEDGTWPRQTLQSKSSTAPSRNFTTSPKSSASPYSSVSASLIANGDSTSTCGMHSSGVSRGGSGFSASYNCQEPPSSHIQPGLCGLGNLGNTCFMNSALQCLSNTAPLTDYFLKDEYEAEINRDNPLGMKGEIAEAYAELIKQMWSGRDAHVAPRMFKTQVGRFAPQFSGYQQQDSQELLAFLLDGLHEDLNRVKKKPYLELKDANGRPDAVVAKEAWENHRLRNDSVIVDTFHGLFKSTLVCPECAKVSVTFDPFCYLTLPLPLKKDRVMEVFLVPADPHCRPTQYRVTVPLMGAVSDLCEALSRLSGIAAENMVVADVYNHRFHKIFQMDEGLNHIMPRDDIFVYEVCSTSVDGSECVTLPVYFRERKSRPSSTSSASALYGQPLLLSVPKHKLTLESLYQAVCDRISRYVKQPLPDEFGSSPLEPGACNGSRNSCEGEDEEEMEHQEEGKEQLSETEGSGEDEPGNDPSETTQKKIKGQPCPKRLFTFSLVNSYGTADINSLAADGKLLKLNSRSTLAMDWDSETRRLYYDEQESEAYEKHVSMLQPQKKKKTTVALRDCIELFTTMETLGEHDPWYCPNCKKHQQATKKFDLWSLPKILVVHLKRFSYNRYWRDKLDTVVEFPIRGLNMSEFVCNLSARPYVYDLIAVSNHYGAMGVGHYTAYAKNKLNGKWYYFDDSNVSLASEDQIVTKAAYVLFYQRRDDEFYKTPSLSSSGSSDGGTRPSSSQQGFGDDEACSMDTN
Procedure, shortened: as §1

Measured: log2 ratio of Biotin-Ahx-Ub-VS probe labelling

USP34, sequence (Q70CQ2 whole entry, the tested form may be a part): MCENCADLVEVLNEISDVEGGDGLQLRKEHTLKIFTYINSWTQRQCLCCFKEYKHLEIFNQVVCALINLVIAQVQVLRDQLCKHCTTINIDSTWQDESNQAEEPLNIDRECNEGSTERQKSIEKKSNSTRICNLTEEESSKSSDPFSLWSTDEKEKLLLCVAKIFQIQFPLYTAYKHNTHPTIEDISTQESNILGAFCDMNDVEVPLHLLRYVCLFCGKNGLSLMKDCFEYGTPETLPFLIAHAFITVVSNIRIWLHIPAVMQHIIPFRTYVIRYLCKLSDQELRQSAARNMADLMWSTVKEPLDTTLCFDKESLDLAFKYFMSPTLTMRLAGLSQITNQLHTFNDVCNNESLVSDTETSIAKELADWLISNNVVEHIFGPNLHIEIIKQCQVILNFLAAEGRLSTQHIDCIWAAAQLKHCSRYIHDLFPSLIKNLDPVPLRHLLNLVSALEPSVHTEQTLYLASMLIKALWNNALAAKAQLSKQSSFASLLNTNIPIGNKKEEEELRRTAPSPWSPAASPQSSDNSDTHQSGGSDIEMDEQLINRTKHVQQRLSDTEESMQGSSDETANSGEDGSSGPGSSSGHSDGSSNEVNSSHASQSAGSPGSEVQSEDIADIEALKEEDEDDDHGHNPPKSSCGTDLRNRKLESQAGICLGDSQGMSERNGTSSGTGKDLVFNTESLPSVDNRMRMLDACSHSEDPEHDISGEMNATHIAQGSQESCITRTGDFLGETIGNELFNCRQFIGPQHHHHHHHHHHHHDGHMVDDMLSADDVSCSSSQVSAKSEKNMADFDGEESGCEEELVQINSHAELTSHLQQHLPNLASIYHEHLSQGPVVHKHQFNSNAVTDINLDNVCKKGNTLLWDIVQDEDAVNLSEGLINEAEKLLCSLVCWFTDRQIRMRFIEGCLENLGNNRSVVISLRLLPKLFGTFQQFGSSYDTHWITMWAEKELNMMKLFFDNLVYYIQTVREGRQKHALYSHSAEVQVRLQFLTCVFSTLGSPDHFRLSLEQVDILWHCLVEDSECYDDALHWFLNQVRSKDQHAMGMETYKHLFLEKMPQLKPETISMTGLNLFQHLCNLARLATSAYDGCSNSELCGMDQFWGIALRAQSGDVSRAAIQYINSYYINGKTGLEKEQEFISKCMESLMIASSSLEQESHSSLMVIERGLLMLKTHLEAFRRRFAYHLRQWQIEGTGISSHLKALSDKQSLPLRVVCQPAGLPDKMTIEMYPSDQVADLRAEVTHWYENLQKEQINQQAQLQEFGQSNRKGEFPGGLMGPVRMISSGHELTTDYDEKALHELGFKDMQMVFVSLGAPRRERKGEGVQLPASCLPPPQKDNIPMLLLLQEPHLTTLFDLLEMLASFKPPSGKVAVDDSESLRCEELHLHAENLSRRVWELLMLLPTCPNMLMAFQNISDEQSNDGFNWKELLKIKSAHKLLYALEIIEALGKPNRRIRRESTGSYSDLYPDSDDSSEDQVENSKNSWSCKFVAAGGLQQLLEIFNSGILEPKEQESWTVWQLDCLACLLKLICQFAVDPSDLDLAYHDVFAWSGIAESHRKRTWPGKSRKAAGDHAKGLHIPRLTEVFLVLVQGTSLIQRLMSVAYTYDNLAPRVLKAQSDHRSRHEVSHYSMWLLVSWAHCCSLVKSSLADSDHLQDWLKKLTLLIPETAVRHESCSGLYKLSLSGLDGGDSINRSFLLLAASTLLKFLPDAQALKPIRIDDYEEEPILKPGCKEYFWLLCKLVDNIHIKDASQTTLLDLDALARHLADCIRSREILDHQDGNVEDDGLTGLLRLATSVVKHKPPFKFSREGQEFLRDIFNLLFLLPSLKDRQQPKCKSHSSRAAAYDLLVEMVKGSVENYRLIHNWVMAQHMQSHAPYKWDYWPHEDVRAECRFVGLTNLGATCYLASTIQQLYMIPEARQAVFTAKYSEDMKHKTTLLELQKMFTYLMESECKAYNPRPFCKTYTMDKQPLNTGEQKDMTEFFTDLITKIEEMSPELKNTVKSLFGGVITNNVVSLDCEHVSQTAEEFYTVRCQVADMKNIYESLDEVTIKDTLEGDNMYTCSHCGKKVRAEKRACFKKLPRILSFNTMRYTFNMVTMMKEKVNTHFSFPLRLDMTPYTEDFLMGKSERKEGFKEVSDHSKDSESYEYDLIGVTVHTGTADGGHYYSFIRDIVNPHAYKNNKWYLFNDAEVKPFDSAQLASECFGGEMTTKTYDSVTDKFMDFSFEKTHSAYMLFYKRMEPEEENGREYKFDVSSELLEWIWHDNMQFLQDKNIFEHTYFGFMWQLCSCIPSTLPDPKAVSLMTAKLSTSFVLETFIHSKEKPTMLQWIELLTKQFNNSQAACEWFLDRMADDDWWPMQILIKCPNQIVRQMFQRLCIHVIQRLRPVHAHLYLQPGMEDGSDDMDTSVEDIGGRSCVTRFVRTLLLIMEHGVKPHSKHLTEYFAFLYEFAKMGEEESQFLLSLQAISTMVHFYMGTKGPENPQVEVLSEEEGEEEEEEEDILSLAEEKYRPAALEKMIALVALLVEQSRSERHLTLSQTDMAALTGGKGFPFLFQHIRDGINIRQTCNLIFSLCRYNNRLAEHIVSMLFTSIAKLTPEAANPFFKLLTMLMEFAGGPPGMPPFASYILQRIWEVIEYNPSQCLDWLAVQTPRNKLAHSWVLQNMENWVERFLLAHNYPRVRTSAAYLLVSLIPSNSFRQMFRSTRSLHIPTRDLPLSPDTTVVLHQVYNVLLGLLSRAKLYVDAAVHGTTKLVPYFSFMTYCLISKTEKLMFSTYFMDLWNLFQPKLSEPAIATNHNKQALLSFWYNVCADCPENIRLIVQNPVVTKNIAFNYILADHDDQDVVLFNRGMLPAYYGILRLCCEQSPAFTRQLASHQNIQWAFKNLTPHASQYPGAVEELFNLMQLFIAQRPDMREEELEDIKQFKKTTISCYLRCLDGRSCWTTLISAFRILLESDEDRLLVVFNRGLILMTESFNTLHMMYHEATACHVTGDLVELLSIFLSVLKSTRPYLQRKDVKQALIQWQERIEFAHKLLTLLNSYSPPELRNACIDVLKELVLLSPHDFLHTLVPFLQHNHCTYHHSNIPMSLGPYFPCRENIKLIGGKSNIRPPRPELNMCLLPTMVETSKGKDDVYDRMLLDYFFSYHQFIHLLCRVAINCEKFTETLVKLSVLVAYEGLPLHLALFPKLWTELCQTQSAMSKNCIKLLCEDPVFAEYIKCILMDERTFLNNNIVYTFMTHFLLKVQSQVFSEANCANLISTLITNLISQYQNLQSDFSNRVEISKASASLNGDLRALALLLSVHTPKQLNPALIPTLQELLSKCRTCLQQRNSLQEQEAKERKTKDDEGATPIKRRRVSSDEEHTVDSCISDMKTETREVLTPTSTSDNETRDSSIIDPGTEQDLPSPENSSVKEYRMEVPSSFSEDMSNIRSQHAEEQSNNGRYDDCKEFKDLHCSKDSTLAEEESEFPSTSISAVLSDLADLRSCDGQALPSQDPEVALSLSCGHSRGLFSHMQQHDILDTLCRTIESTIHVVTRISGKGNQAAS

C/C(=C\CNC(=O)CCl)c1cnn(C)c1.Cl
inactive: USP34 -0.267 | USP36 -0.266 | USP38 -0.227 | USP39 0.0033 | USP4 -0.395
